Screening results deposited in PubChem by National Center for Advancing Translational Sciences (NCATS).
Vif-APOBEC3F blk: qHTS for Inhibitors of Vif-A3F Interactions: qHTS | HeLa A3F-eYFP + Vif (tagged APOBEC3F with the HIV-1 protein that degrades it), YFP fluorescence increase | Potency, µM (series often up to 46.1 µM), for inactives: at the highest dose activity, negative = active | 390,000 compounds, 0.2% hits; also: % of control where 0% means no effect; nearly all actives have a fitted effect of over 65% in size
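HeLa cells stably expressing Vif plus C-terminally eYFP-tagged A3F were seeded, incubated overnight at 37 deg C, dosed with compound, incubated overnight again at 37 deg C. Yellow fluorescence (Ex 488/Em 500-530) reported blocked Vif-mediated A3F-eYFP degradation.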
Glioma ERSR ind: qHTS for Inducers of the Endoplasmic Reticulum Stress Response (ERSR) in Human Glioma: qHTS; U87-MG GRP78 promoter luciferase reporter, 16 h; Potency, µM, for inactives: top-dose activation, hits mostly activators; 420,000 compounds, 0.02% hits; AID 602332, 2012; also: series mostly up to about 76 µM; % of control where 0% means no effect; nearly all actives have a fitted effect of over 35% in size
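ERSR induction read as luciferase luminescence (Bright-Glo, 10 min at room temperature) in stably transfected human U87-MG glioma cells exposed to compounds for 16 h, using GRP78 as sensor.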
Vif-A3G inh: qHTS for Inhibitors of Vif-A3G Interactions: qHTS; 410,000 compounds, 0.076% hits; HeLa A3G-eYFP + Vif (tagged APOBEC3G with the HIV-1 protein that degrades it), YFP fluorescence, overnight; AID 602310, 2012; DNA dC->dU-editing enzyme APOBEC-3G (Homo sapiens), Q9HC16; Potency, µM (top dose mostly 46.1 µM), without a hit: at the highest dose activity, negative = active, hits mostly inhibitors; also: % is scaled to controls: 0 for no effect and ±100 for the full control effect; nearly all actives have a fitted effect of over 60% in size
Target sequence (Q9HC16 whole entry, looked up): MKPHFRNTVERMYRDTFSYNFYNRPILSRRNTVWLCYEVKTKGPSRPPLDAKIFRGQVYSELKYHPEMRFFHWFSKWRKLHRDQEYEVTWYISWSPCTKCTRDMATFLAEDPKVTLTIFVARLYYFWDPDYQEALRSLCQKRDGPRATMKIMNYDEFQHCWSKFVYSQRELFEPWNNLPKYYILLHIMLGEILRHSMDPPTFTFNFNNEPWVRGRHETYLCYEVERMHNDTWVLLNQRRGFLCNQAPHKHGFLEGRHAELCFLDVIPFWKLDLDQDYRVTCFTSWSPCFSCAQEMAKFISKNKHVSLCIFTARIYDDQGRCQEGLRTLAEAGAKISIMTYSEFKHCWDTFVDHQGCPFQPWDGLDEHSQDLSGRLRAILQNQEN
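Read-out is eYFP fluorescence (Ex 488/Em 500-530) from Vif-expressing HeLa A3G-eYFP cells; more signal means A3G escaped Vif-mediated degradation. Cells plated overnight, compound pinned in, incubated overnight at 37 deg C.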
Epigenetic derep: Quantitative High-Throughput Screen for Regulators of Epigenetic Control. murine LDR cells, GFP reporter derepression, 30 h. Potency, µM (doses to about 53.9 µM), inactives show at the top dose GFP activation, usual class: activators. 280,000 compounds, 0.2% hits; also: % of control where 0% means no effect; nearly all actives have a fitted effect of over 60% in size
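In this reporter-derepression format, murine cells bearing a silenced integrated CMV-GFP locus incubate with test compound (30 h, 37 C), then are washed and imaged; fluorescent objects of 20–120 um count as induced cells.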
* hit, by the source's call; i = inactive; ? = inconclusive; . = no result shown; [ ] = another dose, or the depositor's remark. In the library only some 0.35% were active in any assay of this set; here they are far more common. Calls follow the shape of the dose curve; as a rule, active = well fitted curve in the direction sought with a large enough effect; inconclusive = small, poorly fitted or top-dose-only effect, or another doubt; inactive = no such curve, though single readings can be large; an effect the other way counts as inactive or inconclusive. Potency is read from the fitted curve at half-maximal effect.

SMILES	Vif-APOBEC3F blk	Glioma ERSR ind	Vif-A3G inh	Epigenetic derep
CN(C)C(=O)Oc1ccc2c(c1)O/C(=C\c1ccc(Cl)cc1)C2=O	3%	2%	0%	.
CN1C(=O)C(=Cc2ccc(N3CCOCC3)o2)C(=O)N(C)C1=O	11µM*	2%	-10%	-2%
Nc1c([N+](=O)[O-])ccc(Oc2ccccc2)c1Cl	.	-5%	.	.
CCCCn1c(O)c(C=NCCCn2ccnc2)c(=O)[nH]c1=O	4%	-3%	1%	-6%
COc1ccc(/C=C2\Oc3cc(OC(=O)N4CCOCC4)ccc3C2=O)c(OC)c1	25µM*	-1%	?	-3%
C[C@H]1C[C@H](C)C(=O)[C@@H]([C@H](O)CC2CC(=O)NC(=O)C2)C1	.	-5%	.	?
CC[C@]1(O)CC(O[C@@H]2CC(N(C)C)C(O)C(C)O2)c2c(cc3c(c2O)C(=O)c2c(O)cccc2C3=O)C1C(=O)OC (stereo partly drawn)	.	-5%	.	6.3µM*
Cc1c2ccncc2c(C)c2c1[nH]c1ccccc12	10µM*	?	?	?
O=c1[nH]c(CN2CC=C(c3ccccc3)CC2)nc2scc(-c3ccccc3)c12	10µM*	-5%	?	?
COc1ccccc1-n1c(/C=C/c2ccc(O)cc2)nc2ccccc2c1=O	10µM*	-6%	-21%	.
Cc1cccc(-n2c(O)c(/C=C/C=Nc3ccccc3)c(=O)[nH]c2=O)c1	10µM*	-5%	5%	8%
Cc1ccccc1-n1c(O)c(/C=C/C=Nc2ccccc2)c(=O)[nH]c1=O	20µM*	-5%	0%	4%
Cc1ccc(CNC(=O)c2ccccc2NC(=O)c2nsc3ccccc23)cc1	13µM*	1%	-8%	3%
Cc1cccc(N=Cc2c(O)n(-c3ccccc3C)c(=O)[nH]c2=O)c1	-3%	-5%	-4%	11%
CN(C)c1ccc(N=Cc2c(O)n(CCC3=CCCCC3)c(=O)[nH]c2=O)cc1	?	-2%	0%	?
O=C1NC(=O)N(c2ccc3c(c2)OCO3)C(=O)/C1=C\c1ccc(N2CCCCC2)o1	4.5µM*	-1%	-15%	3%
CN1C(=O)C(=Cc2ccc(N3CCCCCC3)o2)C(=O)N(C)C1=S	i	2%	?	2%
CC(=O)[C@@]1(O)CC[C@@H]2[C@@H]3CCC4=CC(=O)CC[C@]4(C)[C@]3(F)[C@@H](O)C[C@@]21C	.	-4%	.	.
OC[C@H]1O[C@@H](n2cnc3cc(Cl)c(Cl)cc32)[C@H](O)[C@H]1O	.	-3%	.	0%
CCS(=O)(=O)N1N=C(c2cccc(NS(C)(=O)=O)c2)CC1c1ccccc1 (stereo not drawn)	10µM*	0%	10µM*	?
CCOC(=O)C(SP(=S)(OC)OC)c1ccccc1 (stereo not drawn)	.	-5%	.	.
CN1/C(=C\C=C2C(=O)NC(=S)NC2=O)C(C)(C)c2ccccc21	i	-6%	-11%	18µM*
Cc1ccc(N2C(=O)NC(=O)/C(=C/C=C/c3ccco3)C2=O)cc1	?	-12%	?	1%
Cn1c(NN=O)nc2ccccc21	-13%	-4%	1%	11µM*
CNS(=O)(=O)c1ccc(N=Cc2c(O)n(-c3cccc(C)c3)c(=O)[nH]c2=O)cc1	0%	-3%	-5%	-1%
SMILES	Vif-APOBEC3F blk	Glioma ERSR ind	Vif-A3G inh	Epigenetic derep
Cc1c(C=O)c2ccccc2n1Cc1ccccc1	-10%	-4%	-7%	.
O=c1cc(C(F)(F)F)c2cc3c4c(c2o1)CCCN4CCC3	?	-6%	1%	7.1µM*
Cc1cc(N(CCCl)CCCl)ccc1C=Cc1ccncn1	25µM*	6%	?	.
CC[C@H](C)[C@H](NC(=O)CN)C(=O)N[C@@H](CC(C)C)C(=O)NCC(=O)N[C@@H](Cc1ccccc1)C(=O)N[C@H](C(=O)N[C@@H](Cc1ccccc1)C(=O)N[C@H](C(=O)N[C@@H](CC(C)C)C(=O)O)[C@@H](C)O)C(C)C	.	0%	.	.
O=[N+]([O-])c1ccc(N2CCCCCC2)c2nonc12	?	1%	15%	.
Cc1cc2c(C(F)(F)F)cc(=O)oc2c2c1NCCC2	-26%	-2%	-3%	0%
O=Cc1c(C(=O)O)n(Cc2ccc(Cl)cc2)c2ccccc12	10µM*	-3%	?	0%
O=[N+]([O-])c1ccc(NCc2ccccc2)c2nonc12	5%	-3%	8%	22µM*
CCCN(CCC)[C@@H]1CCc2c(OC)cccc2[C@@H]1C	.	-4%	.	2%
CCCC[N+]12C3CC(C(CC)[C@H]1O)[C@@H]1C(O)C4(C[C@@H]12)c1ccccc1N(C)C34 (stereo partly drawn)	.	.	.	0%
O=[N+]([O-])C(Br)(CO)CO	.	-12%	.	.
CC1CC2CCC(O2)C(C)C(=O)OC(C)CC2CCC(O2)C(C)C(=O)OC(C)CC2CCC(O2)C(C)C(=O)OC(C)CC2CCC(O2)C(C)C(=O)O1 (stereo not drawn)	.	-9%	.	.
CC(C)CCCn1c(O)c(/C=C2/C=CC=N2)c(=O)[nH]c1=O	25µM*	-1%	?	3%
O=C1NC(=O)N(Cc2ccc(F)cc2)C(=O)/C1=C\C=C\c1ccco1	10µM*	-14%	?	10%
CC(C)c1ccc(N2C(=O)NC(=O)/C(=C/C=C/c3ccco3)C2=O)cc1	?	?	8.9µM*	1%
CC[C@@H]1[C@@H]2C[C@H]3[C@H]4N(C)c5ccccc5[C@@]45C[C@@H]([C@@H]2[C@@H]5O)N3[C@H]1O	.	-4%	.	0%[16.9 µM]
COc1ccc(-c2noc(=O)n2Cc2cc(C)ccc2C)cc1	1%	-5%	?	-1%
CCN(CC)c1ccc(N=Cc2c(O)n(CCC3=CCCCC3)c(=O)[nH]c2=O)cc1	22µM*	-2%	-5%	22µM*
